Laboratory results: PubChem BioAssay AID1159580 (chemical genetic matrix, 2015)
Among all 5,500 compounds or so, about 2,000 (36%) were called active. Roughly 18% stayed inconclusive and do not appear here. Rule as the data show it: active = normalized growth mostly below about 0.91 (no sharp cut-off); inconclusive = no clear call, values can overlap the other calls; inactive = mostly above about 0.92. This is one part of the list.

Assay: chemical genetic growth profiling, strain panel (AID 1159580);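 also: tested at 20 µM; growth read once vehicle control cultures reached saturation at 30 °C; 1 = growth at the plate median or of vehicle wells; lower values mean less growth of the strain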
Settings: growth OD

Measured: normalized growth

CC(NCCC(c1ccccc1)c1ccccc1)c1ccccc1 (configuration not stated)
inactive: S. cerevisiae deletion strains, locus YKL009W, strain mrt4, stronger effect = lower value 0.944 | S. cerevisiae deletion strains, locus YKL068W, stronger effect = lower value 0.981 | S. cerevisiae deletion strains, locus YKL085W, strain MDH1 (second series), stronger effect = lower value 0.985 | S. cerevisiae deletion strains, locus YKL085W, strain MDH1, stronger effect = lower value 0.985 | S. cerevisiae deletion strains, locus YKL160W, strain elf1, stronger effect = lower value 0.908 | S. cerevisiae deletion strains, locus YKL190W, strain CNB1, stronger effect = lower value 0.988 | S. cerevisiae deletion strains, locus YKR001C, strain vps1, stronger effect = lower value 0.936 | S. cerevisiae deletion strains, locus YKR026C, strain gcn3, stronger effect = lower value 1.01 | S. cerevisiae deletion strains, locus YKR091W, strain srl3, stronger effect = lower value 1 | S. cerevisiae deletion strains, locus YLL001W, strain dnm1, stronger effect = lower value 0.945 | S. cerevisiae deletion strains, locus YLL026W, stronger effect = lower value 0.981 | S. cerevisiae deletion strains, locus YLL041C, strain sdh2, stronger effect = lower value 0.997 | S. cerevisiae deletion strains, locus YLR027C, strain aat2, stronger effect = lower value 0.934 | S. cerevisiae deletion strains, locus YLR039C, strain RIC1, stronger effect = lower value 1.28 | S. cerevisiae deletion strains, locus YLR058C, strain SHM2, stronger effect = lower value 0.958 | S. cerevisiae deletion strains, locus YLR102C, strain apc9, stronger effect = lower value 0.985 | S. cerevisiae deletion strains, locus YLR113W, strain HOG1, stronger effect = lower value 1.01 | S. cerevisiae deletion strains, locus YLR221C, strain rsa3, stronger effect = lower value 0.937 | S. cerevisiae deletion strains, locus YLR258W, strain gsy2, stronger effect = lower value 0.974 | S. cerevisiae deletion strains, locus YLR262C, strain YPT6 (second series), stronger effect = lower value 0.986 | S. cerevisiae deletion strains, locus YLR262C, strain YPT6, stronger effect = lower value 1.16 | S. cerevisiae deletion strains, locus YLR268W, strain sec22, stronger effect = lower value 0.989 | S. cerevisiae deletion strains, locus YLR320W, strain mms22, stronger effect = lower value 0.898 | S. cerevisiae deletion strains, locus YLR330W, strain CHS5, stronger effect = lower value 0.992 | S. cerevisiae deletion strains, locus YLR342W, strain FKS1 (second series), stronger effect = lower value 0.885 | S. cerevisiae deletion strains, locus YLR342W, strain FKS1, stronger effect = lower value 0.993 | S. cerevisiae deletion strains, locus YLR357W, strain rsc2, stronger effect = lower value 1 | S. cerevisiae deletion strains, locus YLR371W, strain rom2, stronger effect = lower value 0.97 | S. cerevisiae deletion strains, locus YLR384C, strain iki3, stronger effect = lower value 1 | S. cerevisiae deletion strains, locus YLR418C, strain cdc73, stronger effect = lower value 0.857 | S. cerevisiae deletion strains, locus YML016C, strain PPZ1, stronger effect = lower value 0.977 | S. cerevisiae deletion strains, locus YML032C, strain rad52, stronger effect = lower value 0.937 | S. cerevisiae deletion strains, locus YML124C, strain tub3, stronger effect = lower value 0.991 | S. cerevisiae deletion strains, locus YMR078C, strain ctf18, stronger effect = lower value 0.99 | S. cerevisiae deletion strains, locus YMR125W, strain sto1, stronger effect = lower value 0.946 | S. cerevisiae deletion strains, locus YMR129W, stronger effect = lower value 0.997 | S. cerevisiae deletion strains, locus YMR205C, strain PFK2, stronger effect = lower value 0.963 | S. cerevisiae deletion strains, locus YMR223W, strain ubp8, stronger effect = lower value 0.933 | S. cerevisiae deletion strains, locus YMR263W, strain SAP30, stronger effect = lower value 0.942 | S. cerevisiae deletion strains, locus YMR307W, strain GAS1, stronger effect = lower value 0.986 | S. cerevisiae deletion strains, locus YNL067W, strain RPL9B, stronger effect = lower value 0.948 | S. cerevisiae deletion strains, locus YNL071W, strain lat1, stronger effect = lower value 0.953 | S. cerevisiae deletion strains, locus YNL128W, strain TEP1, stronger effect = lower value 0.884 | S. cerevisiae deletion strains, locus YNL153C, strain GIM3, stronger effect = lower value 0.921 | S. cerevisiae deletion strains, locus YNL183C, strain NPR1, stronger effect = lower value 0.933 | S. cerevisiae deletion strains, locus YNL233W, strain BNI4, stronger effect = lower value 0.927 | S. cerevisiae deletion strains, locus YNL248C, strain rpa49, stronger effect = lower value 0.904 | S. cerevisiae deletion strains, locus YNL250W, strain rad50, stronger effect = lower value 0.943 | S. cerevisiae deletion strains, locus YNL271C, strain bni1, stronger effect = lower value 0.99 | S. cerevisiae deletion strains, locus YNL298W, strain CLA4, stronger effect = lower value 0.974 | S. cerevisiae deletion strains, locus YNL307C, strain MCK1, stronger effect = lower value 0.974 | S. cerevisiae deletion strains, locus YNL322C, strain KRE1 (second series), stronger effect = lower value 1.03 | S. cerevisiae deletion strains, locus YNL322C, strain KRE1, stronger effect = lower value 0.97 | S. cerevisiae deletion strains, locus YNR049C, strain mso1, stronger effect = lower value 1 | S. cerevisiae deletion strains, locus YNR052C, strain pop2, stronger effect = lower value 0.92 | S. cerevisiae deletion strains, locus YOL012C, strain htz1 0.924 | S. cerevisiae deletion strains, locus YOL147C, strain pex11, stronger effect = lower value 1 | S. cerevisiae deletion strains, locus YOR061W, strain CKA2, stronger effect = lower value 0.938 | S. cerevisiae deletion strains, locus YOR069W, strain VPS5, stronger effect = lower value 0.986 | S. cerevisiae deletion strains, locus YOR080W, strain dia2, stronger effect = lower value 1 | S. cerevisiae deletion strains, locus YOR144C, strain elg1, stronger effect = lower value 0.989 | S. cerevisiae deletion strains, locus YOR184W, strain ser1, stronger effect = lower value 1.01 | S. cerevisiae deletion strains, locus YOR231W, strain MKK1, stronger effect = lower value 0.992 | S. cerevisiae deletion strains, locus YOR265W, strain rbl2, stronger effect = lower value 1 | S. cerevisiae deletion strains, locus YOR316C, strain cot1, stronger effect = lower value 0.98 | S. cerevisiae deletion strains, locus YPL055C, strain LGE1, stronger effect = lower value 0.782 | S. cerevisiae deletion strains, locus YPL078C, strain atp4, stronger effect = lower value 0.939 | S. cerevisiae deletion strains, locus YPL106C, strain sse1, stronger effect = lower value 1.08 | S. cerevisiae deletion strains, locus YPL240C, strain hsp82, stronger effect = lower value 0.999 | S. cerevisiae deletion strains, locus YPL241C, strain CIN2, stronger effect = lower value 0.985 | S. cerevisiae deletion strains, locus YPL256C, strain CLN2, stronger effect = lower value 0.972 | S. cerevisiae deletion strains, locus YPR119W, strain clb2, stronger effect = lower value 0.994 | S. cerevisiae deletion strains, locus YPR141C, strain kar3, stronger effect = lower value 0.969 | S. cerevisiae deletion strains, locus YPR167C, strain met16, stronger effect = lower value 0.977 | S. cerevisiae deletion strains, strain wtn01, stronger effect = lower value 0.964 | S. cerevisiae strains, strain wild type, stronger effect = lower value 0.974
active: S. cerevisiae deletion strains, locus YJR075W, strain HOC1, stronger effect = lower value 0.875 | S. cerevisiae deletion strains, locus YLR370C, strain arc18, stronger effect = lower value 0.822 | S. cerevisiae deletion strains, locus YML120C, strain ndi1, stronger effect = lower value 0.886 | S. cerevisiae deletion strains, locus YMR058W, strain fet3, stronger effect = lower value 0.849 | S. cerevisiae deletion strains, locus YMR231W, strain pep5, stronger effect = lower value 0.731 | S. cerevisiae deletion strains, locus YNL209W, strain ssb2, stronger effect = lower value 0.888 | S. cerevisiae deletion strains, locus YOL006C, strain TOP1, stronger effect = lower value 0.468 | S. cerevisiae deletion strains, locus YOR001W, strain rrp6, stronger effect = lower value 0.887 | S. cerevisiae deletion strains, locus YOR070C, strain gyp1, stronger effect = lower value 0.908 | S. cerevisiae deletion strains, locus YOR083W, strain WHI5, stronger effect = lower value 0.846 | S. cerevisiae deletion strains, locus YOR106W, strain vam3, stronger effect = lower value 0.618 | S. cerevisiae deletion strains, locus YOR136W, strain idh2, stronger effect = lower value 0.907 | S. cerevisiae deletion strains, locus YOR270C, strain vph1, stronger effect = lower value 0.375 | S. cerevisiae deletion strains, locus YOR290C, strain snf2, stronger effect = lower value 0.837 | S. cerevisiae deletion strains, locus YPL051W, strain arl3, stronger effect = lower value 0.767 | S. cerevisiae deletion strains, locus YPR163C, strain tif3, stronger effect = lower value 0.872
